Test results as given in the supplement of paper PMC6522484.
± gives the standard deviation of the averaged measurements.

Assays:
DLD1 [1] = experiment: cell viability (CellTiter-Glo) relative to plate median (fraction of plate median); higher = more viable cells; settings: 5 µM; treatment time 24 h; reporter: 7TFP
Summary of the method: (§1)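 Colorectal cancer cell lines stably carrying lentiviral TCF/Wnt firefly luciferase reporters (7TFP or TCF4/Wnt) were plated in 384-well plates and, 24 h later, given library compounds at a final 5 µM for 24 h. Firefly luciferase or CellTiterGlo luminescence was read on parallel plates with a Tecan F500 reader. Each well's signal was normalised to the plate median in webcellHTS2 (additive, without log transformation). Values are the mean of two independent replicates.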

HCT116 = experiment: as above; settings: 5 µM; treatment time 24 h; reporter: TCF4/Wnt
Summary of the method: as §1

SW480 [2] = experiment: as above; settings: 5 µM; treatment time 24 h; reporter: 7TFP
Summary of the method: as §1

DLD1 [3] = experiment: TCF/Wnt firefly luciferase reporter signal relative to plate median (fraction of plate median); higher = higher Wnt reporter signal; settings: 5 µM; treatment time 24 h; reporter: 7TFP
Summary of the method: as §1

SW480 [4] = experiment: as above; settings: 5 µM; treatment time 24 h; reporter: 7TFP
Summary of the method: as §1

Compound	cell viability (DLD1 [1])	cell viability (HCT116)	cell viability (SW480 [2])	TCF/Wnt firefly luciferase reporter signal (DLD1 [3])	TCF/Wnt firefly luciferase reporter signal (SW480 [4])
O=C1CC[C@@]2(O)[C@H]3Cc4ccc(O)c5c4[C@@]2(CCN3CC2CC2)[C@H]1O5	1.02 ± 0.093	0.914 ± 0.19	1.04 ± 0.035	0.985 ± 0.12	1.03 ± 0.028
CNc1ccccc1C(=O)O	0.923 ± 0.12	0.85 ± 0.12	1.004 ± 0.0085	0.931 ± 0.088	1.1 ± 0.078
CC[C@@]1(O)C[C@H](O[C@H]2C[C@H](N(C)C)[C@H](O)[C@H](C)O2)c2c(cc3c(c2O)C(=O)c2c(O)cccc2C3=O)[C@H]1C(=O)OC	1.07 ± 0.17	0.9035 ± 0.0064	1.2 ± 0.12	1.4 ± 0.05	0.842 ± 0.028
COc1cc2c(cc1OC)[C@H](C)NCC2	0.962 ± 0.044	0.96 ± 0.13	0.9455 ± 0.00071	1.06 ± 0.085	1.07 ± 0.014
C=CCc1ccc(OC)cc1	1.06 ± 0.092	1 ± 0.025	1.03 ± 0.035	1.2 ± 0.11	1.025 ± 0.0071
O=P1(N(CCCl)CCCl)NCCCO1 (stereo not given)	1.03 ± 0.035	0.955 ± 0.015	0.959 ± 0.051	1.1 ± 0.18	0.92 ± 0.014
NCCc1cc(O)c(O)cc1O	1.04 ± 0.065	1.03 ± 0.028	0.983 ± 0.025	1.13 ± 0.16	1.24 ± 0.021
CN1[C@@H]2CC[C@H]1C[C@@H](OC(c1ccccc1)c1ccccc1N)C2 (stereo not given in full)	0.982 ± 0.096	0.954 ± 0.0085	1.03 ± 0.028	0.999 ± 0.16	0.8705 ± 0.0035
CC(C)(C)NCC(O)c1ccccc1Cl (stereo not given)	1.045 ± 0.0071	1.04 ± 0.079	1.04 ± 0.028	0.949 ± 0.027	1.06 ± 0.057
Oc1ccc(Cl)cc1Cc1cc(Cl)ccc1O	0.881 ± 0.12	0.868 ± 0.0092	1.03 ± 0.035	0.883 ± 0.17	0.953 ± 0.081
NCC(=O)c1ccccc1	0.981 ± 0.11	0.999 ± 0.059	0.983 ± 0.018	0.851 ± 0.14	0.917 ± 0.2
